This excerpt belongs to a sample that is enriched for hits.
Sfp inh: blocks B. subtilis Sfp PPTase activity. Biochemical Sfp PPTase activity, qHTS. AID 1490. Potency, µM, inactives show largest response in the series, negative = inhibition, usual class: inhibitors. actives 3.5% (n = 310,000);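 further: the enzyme is Sfp with the accession as filed and its product quenches rhodamine fluorescence; 0% = enzyme reaction without inhibitor and -100% = no enzyme wells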
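Step 1, compound plus 15 nM Sfp-PPTase, 15 min, room temperature. Step 2, add rhodamine-CoA (5 uM) and BHQ-2-YbbR (12.5 uM). Step 3, read 525/598 nm fluorescence at 0 and 30 min.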
G9a block: inhibitors of human histone lysine methyltransferase G9a; Potency, µM (top dose mostly 102 µM), for the others: top-dose activity, negative = inhibition, usual class: inhibitors; actives 8.8% (n = 350,000); G9a H3K9 monomethylation, AlphaScreen, 2 h; Q96KQ7; further: on the % scale 0 is the no-effect control and ±100 the full control effect; nearly all actives have a fitted effect of over 75% in size
Target sequence (Q96KQ7 913-1193 limits assumed): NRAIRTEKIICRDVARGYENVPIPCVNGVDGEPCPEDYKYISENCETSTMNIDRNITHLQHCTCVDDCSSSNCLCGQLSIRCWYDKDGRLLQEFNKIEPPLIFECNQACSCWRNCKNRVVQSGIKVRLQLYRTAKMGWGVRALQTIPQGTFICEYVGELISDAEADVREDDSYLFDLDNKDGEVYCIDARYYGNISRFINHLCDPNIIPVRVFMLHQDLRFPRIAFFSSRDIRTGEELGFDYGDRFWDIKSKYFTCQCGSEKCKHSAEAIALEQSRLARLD
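Using a bead-based AlphaScreen, monomethylated H3K9 product from 2 h room-temperature reactions (G9a 20 nM, peptide 500 nM, SAM 20 uM) was detected with 0.5 ug/mL rabbit anti-H3K9me1 antibody.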
VDR inh: inhibitors of human vitamin D receptor | actives 0.93% (n = 400,000) | Potency, µM, for the others: max response, negative = inhibition, most hits filed as inhibitors | AID 504847 | VDR-SRC2-3 peptide fluorescence polarization, 2 h | P11473; further: on the % scale 0 is the no-effect control and ±100 the full control effect
Target sequence (P11473 whole entry, looked up): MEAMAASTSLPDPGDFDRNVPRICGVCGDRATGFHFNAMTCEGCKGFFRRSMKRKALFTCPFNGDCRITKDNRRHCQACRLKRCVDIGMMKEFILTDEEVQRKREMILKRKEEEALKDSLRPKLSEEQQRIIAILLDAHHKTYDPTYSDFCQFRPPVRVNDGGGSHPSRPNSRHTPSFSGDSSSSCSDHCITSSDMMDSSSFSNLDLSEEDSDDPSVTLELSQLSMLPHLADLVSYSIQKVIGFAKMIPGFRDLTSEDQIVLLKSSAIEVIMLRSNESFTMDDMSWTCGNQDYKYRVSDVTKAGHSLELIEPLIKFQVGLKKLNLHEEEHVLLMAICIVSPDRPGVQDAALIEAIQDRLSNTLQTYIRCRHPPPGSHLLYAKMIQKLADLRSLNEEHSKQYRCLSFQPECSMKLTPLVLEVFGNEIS
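Two reagent solutions held at 4 deg C in the dark were dispensed, compounds pinned at 23 nl, and the mixture incubated 2 h at room temperature. Read-out: fluorescence polarization of VDR–SRC2-3 peptide binding.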
GRP78 ERSR act: inducers of ER stress response in human glioma cells. U87-MG GRP78 promoter luciferase reporter, 16 h. actives 0.02% (n = 420,000). Potency, µM, for the others: at the highest dose activation, actives largely listed as activators; further: series mostly up to about 76 µM; % of control where 0% means no effect; nearly all actives have a fitted effect of over 35% in size
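Stably transfected U87-MG glioma cells carrying a GRP78-based luciferase sensor; 16 h compound incubation. Luminescence end-point read 10 min after Bright-Glo addition at room temperature.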
12-LOX inh: blocks human arachidonate 12S-lipoxygenase; P18054; purified 12hLO, xylenol orange hydroperoxide absorbance; Potency, µM (top dose mostly 108 µM), for the others: top-dose activity change, negative = inhibition, hits mostly inhibitors; actives 1.1% (n = 580,000); AID 1671190; further: on the % scale 0 is the no-effect control and ±100 the full control effect
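Hydroperoxide product was detected by ferrous iron/xylenol orange as the 573 to 405 nm absorbance ratio. Arachidonic acid at 40 uM (final) was turned over for 30 min at room temperature by 150 nM human 12hLO, pH 7.0 Hepes buffer, after 15 min compound preincubation.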
The depositor's hits bear a star; u = inconclusive; x = not tested or not shown; ! = not confirmed by another sample; [ ] = remark or other dose. The call rests on the fitted dose curve; in most records, active means well fitted curve in the direction sought with a large enough effect; inconclusive means small, poorly fitted or top-dose-only effect, or another doubt; inactive means no such curve, though single readings can be large; an effect the other way counts as inactive or inconclusive. Potency means the concentration at half of the fitted maximal effect.

SMILES	Sfp inh	G9a block	VDR inh	GRP78 ERSR act	12-LOX inh
Cc1ccc2[nH]c(=O)c(CN(Cc3ccco3)C(=O)c3cccs3)cc2c1	7%	5%[59 µM]	x	x	x
Cc1ccc(-n2cccc2CC(=O)N2CCOCC2)cc1	x	x	x	x	-1%
N#Cc1nc(-c2ccccc2F)oc1N1CCCCC1	1%	79µM*	5%	1%	-25%
COc1cc(/C=C/C(=O)c2ccc([N+](=O)[O-])o2)ccc1O	x	23%[2.33 µM]	u	-10%	-2%
O=C(NCc1ccccc1)C(=O)Nc1c2c(nn1-c1ccc(F)cc1)CSC2	x	17%[59 µM]	15%	1%	-3%
CCC(=C(c1ccc(OC)cc1)c1ccc(OC)cc1)c1cn(CC(O)CN2CCN(C)CC2)c2ccccc12 (stereo not drawn)	50µM*	40µM*	-22%	0%	u
COc1cccc(N2CCN(CC(=O)NC(=O)NCC(F)(F)F)CC2)c1	x	x	x	x	-15%
Cc1cc(C)c(OCC(=O)N2CCC(NC(=O)c3ccccc3)CC2)c(C)c1	x	x	x	x	-22%
CN(C)CCCN=Cc1c(-c2ccccc2)[nH]n(-c2nc3ccccc3s2)c1=O	50µM*	x	18%	-8%	u
CCc1ccc(C(=O)NC(=S)Nc2ccc3c(c2)OCCO3)cc1	u	u	2%	1%	14µM*
CCOc1ccc(-c2nc3ccc(C)cc3c(C(=O)O)c2C)cc1	x	x	x	x	1%
COc1cc2oc(=O)cc(C)c2cc1CCC(=O)O	x	x	x	x	0%
CC1(C)C/C(=N/O)C=CO1	x	x	x	x	-8%
CC(C)CCN1C(=O)c2ccc(C(=O)Nc3ccc(Br)cc3C(=O)O)cc2C1=O	-7%	x	79µM*	2%	u
O=C(O)c1ccc2nc3c(nc2c1)-c1ccccc1C3=O	7%	32µM*	u	5%	u
O=C(Nc1sc2c(c1C(=O)O)CCC2)c1ccccc1Cl	18%	8%[0.501 µM]	14%	-3%	-5%
C=CCn1c(O)c(N=NC(=S)Nc2cccc(C)c2)c2ccccc21	-10%	14µM*	-5%	-1%	-24%
Cc1c(C)n2c3c(=O)[nH]c(=O)n(C)c3nc2n1CCNc1ccccc1Cl	x	x	x	x	4%
CCOC(=O)C1=C(CC)OC(N)=C(C#N)C1c1ccsc1 (stereo not drawn)	u	56µM*	8%	-4%	-24%
Cc1ccccc1Cn1nc(C)c(NS(=O)(=O)c2c(C)nn(C(F)F)c2C)c1C	x	x	x	x	53%
COc1cccc(/C=C2\SC(=S)N(C(Cc3ccccc3)C(=O)O)C2=O)c1 (stereo not drawn)	-17%	45µM*	u	-2%	45µM*
COc1ccc(C2=Nn3c(nnc3-c3ccccc3C)SC2)cc1OC	5%	x	x	x	x
O=C(O)c1ccccc1SC1CC(=O)N(C2CCCCC2)C1=O (stereo not drawn)	6%	u	-12%	0%	x
O=C(CCl)c1cc2c3c(c1)CC(=O)N3CCC2	-1%	50µM*	u	-19%	u
CCNc1ccc(Br)cc(C(=O)/C=C/c2ccc3c(c2)OCO3)c1=O	-81%	x	89µM*	u	3.2µM*
SMILES	Sfp inh	G9a block	VDR inh	GRP78 ERSR act	12-LOX inh
COc1cccc(CN2CC3(CCN(C)C3)c3cc(C(=O)NC4CCCCC4)ccc32)c1 (stereo not drawn)	x	x	x	x	31%[176 µM]
O=C(Cc1ccc(Cl)cc1)N/N=C/c1ccc(O)c(O)c1	x	x	x	u	14µM*
COc1cc(C2C(C(=O)Nc3ccccc3)=C(C)Nc3nc(CCCO)nn32)cc(OC)c1OC (stereo not drawn)	x	x	x	x	4%
Cc1sc2ncnc(SCC(=O)NC(=O)NCc3ccco3)c2c1C	-22%	50µM*	2%	-3%	-12%
CNC(=S)NNC(=O)c1cccnc1	x	x	x	x	40%
COc1ccc(OC)c(CN2CCN(Cc3ccc(OC)c(OC)c3OC)CC2)c1	x	x	x	-3%	u
Cc1csc(NC(=O)CCc2ncc(-c3ccc(F)cc3F)o2)n1	x	x	x	x	-1%
CC1(C)CN=c2s/c(=C\c3ccc(Cl)cc3)c(=O)n2C1	-8%	71µM*	-26%	-5%	u
Cn1nnnc1NCc1ccc(Cl)cc1	22%	19%[59 µM]	4%	-3%	0%
Nc1ccc(CSc2ccccc2)cc1	x	x	24%	10%	-9%
C=CCc1cccc2cc(C(=O)N3CCN(C(=O)c4ccco4)CC3)c(=O)oc12	1%	45µM*	9%	-3%	-27%
CC(C)COCC(CN(Cc1ccccc1)c1ccccc1)N1CCCC1 (stereo not drawn)	-19%	10µM*!	-4%	-1%	u
COc1ccc(CN2CCC(CO)(CN3CCCC3)CC2)c(OC)c1C	x	x	x	x	13%
CC(C)C1C(C#N)=C(N)SC(N)=C1C#N	u	14µM*	4%	0%	-23%
Cc1cc(=O)oc(C)c1C(=O)N1CCN(C(c2ccccc2)c2ccccc2)CC1	10%	50µM*	-12%	-1%	24%
Cc1cccc(-c2c3c(=O)n(C)c(=O)n(C)c3cn2CCO)c1	-16%	22µM*	5%	-4%	u
Cc1cc(NCCO)nc(-n2nc(C)cc2C)n1	0%	u	25%	-3%	2%
COc1ccc(-c2c(=O)n(OCc3ccccc3[N+](=O)[O-])c3ccccc3[n+]2[O-])c(OC)c1	8%	45µM*	18%	-3%	-21%
COc1cc(/C=C2\C(=O)N(c3ccc(NC(C)=O)cc3)N=C2c2ccccc2)ccc1O	11%	45µM*	u	3%	u
CCc1nnc(N/N=C/c2cccs2)n1N	u	50µM*	3%	-11%	-16%
Cc1ccc(N(Cc2cc3ccc(C)cc3[nH]c2=O)C(=O)c2ccco2)cc1	22µM*	u	u	-5%	u
CCCCCn1nc(C(=O)Nc2ccc3c(c2)CCC3)c2ccccc2c1=O	x	x	x	x	9%
CC(C)c1ccc(C2NC(=O)c3c(sc4c3CCN(C)C4)N2)cc1 (stereo not drawn)	x	u	-20%	0%	147%
O=C(CCN1C(=O)/C(=C/c2cccs2)SC1=S)Nc1ccccn1	11%	3.2µM*	-8%	-6%	-16%
O=C(NC(=S)Nc1ccc(F)c([N+](=O)[O-])c1)c1ccccc1F	-11%	45µM*	7%	2%	-17%
SMILES	Sfp inh	G9a block	VDR inh	GRP78 ERSR act	12-LOX inh
O=c1oc2ccccc2cc1-c1nc2c(s1)CCc1ccccc1-2	7.9µM*	-19%[59 µM]	-11%	-3%	u
Cc1ccc(-c2noc(-c3ccccc3OCC(=O)Nc3ccccc3[N+](=O)[O-])n2)cc1	x	u	0%	1%	-25%
N[C@@]1(C(=O)O)CN[C@@H](C(=O)O)C1	22µM*	29%[59 µM]	27%	-3%	-23%
COc1ccc(Cn2c3ccc(OC)cc3c3nc4ccccc4nc32)cc1	1%	50%[59 µM]	-22%	-4%	u
Cc1c(Cl)cccc1NC(=O)NCc1ccccn1	19%	95%	12%	0%	11%
CC(=O)c1ccccc1NC(=O)CSc1ncnc2ccccc12	x	x	x	x	34%
O=C1NN(c2cccc(Br)c2)C(=O)/C1=C\c1ccccc1	79µM*	20µM*	u	-4%	5.6µM*
